According to PubChem BioAssay (EPA / NIEHS):
“And” between values parts separate entries of the source, which are not always exact repeats. Equal values may be shown once. Some structures have more than one record in an assay (separate samples or runs), and their calls can disagree. The source made the active and inactive calls. Rule for the calls: active = hit-call score of the fitted dose curve at least 0.9, where 1 is the maximum; inactive = score below 0.9.

Assays:
[1] = ATG_E_Box_CIS: Attagene CIS-FACTORIAL HepG2 Assay for human Enhancer Box (E-box) (AID 2282936); conditions: HepG2 E-box cis-reporter transcription, actives raise or lower the signal
Outline: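 In this cell-based setup, HepG2 cells bearing transfected promoter-driven reporter units were exposed to chemicals for 24 h; reporter transcripts were amplified, 6-FAM-labelled, cut with HpaI and sized by capillary electrophoresis.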

[2] = ATG_M_61_CIS: Attagene CIS-FACTORIAL HepG2 Assay for M61 Transcription Factor (Internal Marker) (AID 2282937); conditions: HepG2 Attagene CIS-FACTORIAL M61 internal marker reporter; actives raise or lower the signal
Outline: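 This endpoint serves as an internal background control within a multiplexed HepG2 cis-reporter panel. Cells are exposed for 24 h; reporter mRNA is amplified, fluorescently labelled and sized by capillary electrophoresis, with DMSO as negative control.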

[3] = ATG_EGR_CIS: Attagene CIS-FACTORIAL HepG2 Assay for human Early Growth Response 1 (EGR1) (AID 2282938); conditions: HepG2 Attagene CIS-FACTORIAL EGR reporter mRNA; actives raise or lower the signal
Outline: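 HepG2, transient MRTU transfection (cis promoters), 24 h compound. RNA → RT (oligo-dT) → PCR → 6-FAM labelling → HpaI cut → CE fluorescence. Bidirectional fit, DMSO baseline.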

[4] = ATG_M_19_CIS: Attagene CIS-FACTORIAL HepG2 Assay for M19 Transcription Factor (Internal Marker) (AID 2282939); conditions: HepG2 Attagene CIS-FACTORIAL M19 internal marker reporter; actives raise or lower the signal
Outline: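 Signals come from fluorescence of labelled reporter-specific PCR fragments resolved by capillary electrophoresis, following 24 h treatment of HepG2 cells transfected with cis-promoter reporter units; activity was fitted in both directions relative to DMSO.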

[5] = ATG_ERE_CIS: Attagene CIS-FACTORIAL HepG2 Assay for Estrogen Response Element (ERE) (AID 2282940); conditions: HepG2 ERE cis-reporter, Attagene RNA transcript; actives raise or lower the signal
Outline: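 Fluorescence of capillary-separated, FAM-labelled reporter cDNA fragments indicates reporter mRNA levels in HepG2 cells exposed to chemicals for 24 h. Transient transfection with cis-regulated units; data fitted in both directions against DMSO.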

[6] = ATG_Ets_CIS: Attagene CIS-FACTORIAL HepG2 Assay for human Erythroblast Transformation Specific (ETS) (AID 2282941); conditions: HepG2 ETS cis-reporter transcription, actives raise or lower the signal
Outline: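 Cis-regulated reporter mRNA induction in HepG2 (transient transfection), 24 h exposure, RT-PCR plus capillary electrophoresis detection; DMSO serves as negative control and baseline.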

[7] = target: Hepatocyte nuclear factor 3-beta (Homo sapiens) (UniProt Q9Y261); experiment: ATG_FoxA2_CIS: Attagene CIS-FACTORIAL HepG2 Assay for human Forkhead box A2 (FOXA2) (AID 2282942); conditions: HepG2 cis-reporter transcription factor activity, 24 h; actives raise or lower the signal
Outline: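 Cells: HepG2, transient multiplex reporter transfection. Exposure 24 h. Detection: reporter-specific RT-PCR, fluorescent labelling, restriction digest, capillary electrophoresis. Analysis: bidirectional curve fit, DMSO as negative control.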

[8] = ATG_FoxO_CIS: Attagene CIS-FACTORIAL HepG2 Assay for human Forkhead box O (FoxO) (AID 2282943); conditions: HepG2 Attagene cis-reporter, FoxO element, mRNA; actives raise or lower the signal
Outline: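 Read-out: fluorescence of 6-FAM-labelled reporter cDNA fragments resolved by capillary electrophoresis. Transiently transfected HepG2 cells were dosed for 24 h; activity fitted in both directions relative to DMSO controls.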

[9] = ATG_GATA_CIS: Attagene CIS-FACTORIAL HepG2 Assay for human GATA Binding Protein (AID 2282944); conditions: HepG2 GATA cis-element reporter, Attagene multiplex mRNA; actives raise or lower the signal
Outline: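 After transfecting HepG2 cells with multiple cis-regulated reporter units, chemicals are dosed for 24 h; isolated RNA undergoes RT-PCR and fluorescent labeling before capillary electrophoresis, with activity expressed against DMSO.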

[10] = ATG_GLI_CIS: Attagene CIS-FACTORIAL HepG2 Assay for human Zinc Finger Protein GLI1 (AID 2282945); conditions: HepG2, Attagene cis-factorial reporter mRNA, GLI element; actives raise or lower the signal
Outline: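 Transiently transfected HepG2 cells report endogenous transcription factor activity via cis-element-driven reporter units. After 24 h compound exposure, reporter mRNA was measured by RT-PCR with capillary electrophoresis; bidirectional fitting against DMSO baseline.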

Chain of Hepatocyte nuclear factor 3-beta (Homo sapiens) (Q9Y261 whole entry, looked up): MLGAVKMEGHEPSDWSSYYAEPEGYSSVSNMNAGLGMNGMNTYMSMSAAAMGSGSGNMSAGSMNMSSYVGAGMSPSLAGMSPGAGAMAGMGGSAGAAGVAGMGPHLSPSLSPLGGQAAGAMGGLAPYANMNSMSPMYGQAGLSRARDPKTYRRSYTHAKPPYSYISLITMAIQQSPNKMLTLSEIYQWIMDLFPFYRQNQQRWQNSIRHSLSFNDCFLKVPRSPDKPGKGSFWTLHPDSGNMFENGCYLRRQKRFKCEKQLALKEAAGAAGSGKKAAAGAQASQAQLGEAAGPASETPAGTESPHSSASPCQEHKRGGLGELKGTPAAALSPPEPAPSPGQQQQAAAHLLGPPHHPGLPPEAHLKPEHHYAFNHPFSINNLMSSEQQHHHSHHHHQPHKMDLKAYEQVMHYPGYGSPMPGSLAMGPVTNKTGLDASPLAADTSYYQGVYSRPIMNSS

SMILES | outcome [1] | outcome [2] | outcome [3] | outcome [4] | outcome [5] | outcome [6] | outcome [7] | outcome [8] | outcome [9] | outcome [10] | AC50 [5] | AC50 [1] | AC50 [3] | AC50 [8] | AC50 [10] | AC50 [6] | AC50 [9]
ClCc1ccccn1 | inactive | inactive | inactive | inactive | inactive | inactive | inactive | inactive | inactive | inactive | – | – | – | – | – | – | –
COP(=S)(OC)Oc1ccc(S(=O)(=O)N(C)C)cc1 | inactive | inactive | inactive | inactive | inactive | inactive | inactive | inactive | inactive | inactive | – | – | – | – | – | – | –
CCOP(=S)(OCC)SCSP(=S)(OCC)OCC | inactive | inactive | inactive | inactive | – | inactive | inactive | inactive | inactive | inactive | 6.47 µM (active) | – | – | – | – | – | –
C[C@]12CCC(=O)C[C@@H]1CC[C@@H]1[C@@H]2CC[C@]2(C)[C@@H](O)CC[C@@H]12 | inactive | inactive | inactive | – | – | inactive | inactive | inactive | inactive | inactive | – | 24 µM (active) and 23.2 µM (active) and 13.8 µM (active) | – | – | – | – | –
O=S(=O)(c1ccc(Cl)cc1)c1ccc(Cl)cc1 | inactive | inactive | inactive | inactive | inactive | inactive | inactive | inactive | inactive | inactive | – | – | – | – | – | – | –
ClC(Cl)=C(Cl)C(Cl)=C(Cl)Cl | inactive | inactive | – | inactive | inactive | inactive | inactive | – | inactive | – | – | – | 131 µM (active) | 180 µM (active) | 158 µM (active) | – | –
CC(C)CCCCCCOC(=O)c1ccccc1C(=O)OCCCCCCC(C)C | inactive | inactive | inactive | inactive | inactive | inactive | inactive | inactive | inactive | inactive | – | – | – | – | – | – | –
O=CC=O | inactive | inactive | inactive | inactive | inactive | inactive | inactive | inactive | inactive | inactive | – | – | – | – | – | – | –
CCSC(C)CC1CC(=O)C(C(CC)=NOC/C=C/Cl)=C(O)C1 (stereo unspecified) | inactive | inactive | inactive | inactive | inactive | inactive | inactive | inactive | inactive | inactive | – | – | – | – | – | – | –
O=C(Cl)c1ccc(Cl)cc1 | inactive | inactive | inactive | inactive | inactive | inactive | inactive | inactive | inactive | inactive | – | – | – | – | – | – | –
CCOP(OCC)OCC | inactive | inactive | inactive | inactive | inactive | inactive | inactive | inactive | inactive | inactive | – | – | – | – | – | – | –
Cc1ccccc1C(=O)Nc1cccc(OC(C)C)c1 | inactive | inactive | inactive | inactive | inactive | inactive | inactive | inactive | inactive | inactive | – | – | – | – | – | – | –
CCCCCCCCCl | inactive | inactive | inactive | inactive | inactive | inactive | inactive | inactive | inactive | inactive | – | – | – | – | – | – | –
O=C1C2(Cl)C3(Cl)C4(Cl)C(Cl)(Cl)C5(Cl)C3(Cl)C1(Cl)C5(Cl)C24Cl (stereo unspecified) | inactive | inactive | – | inactive | – | inactive | inactive | inactive | inactive | inactive | – | 5.67 µM (active) and 5.25 µM (active) | – | – | 3.57 µM (active) | 20.3 µM (active) | 14.9 µM (active)
COP(=S)(OC)Oc1c(Cl)cc(C)cc1Cl | inactive | inactive | inactive | inactive | – | inactive | inactive | inactive | inactive | inactive | 9.77 µM (active) | – | – | – | – | – | –
C=C(C)C(=O)[O][Sn]([CH2]CCC)([CH2]CCC)[CH2]CCC | – | inactive | inactive | inactive | inactive | inactive | inactive | – | inactive | inactive | – | 562 nM (active) | – | 0.665 µM (active) | – | – | –
O=C(OC1CCCCC1)c1ccccc1C(=O)OC1CCCCC1 | inactive | inactive | – | inactive | – | inactive | inactive | inactive | inactive | inactive | 29.2 µM (active) | – | 25.1 µM (active) | – | – | – | –
CC(=O)C(Cl)C(=O)N(C)C (stereo unspecified) | inactive | inactive | inactive | inactive | inactive | – | inactive | inactive | inactive | inactive | – | – | – | – | – | 100 µM (active) | –
O=C1C(Cl)=C(Cl)C(=O)c2ccccc21 | inactive | inactive | inactive | inactive | – | inactive | inactive | inactive | inactive | inactive | 5.75 µM (active) | – | – | – | – | – | –
CNC(=O)O/N=C/C(C)(C)S(C)=O (stereo unspecified) | inactive | inactive | inactive | inactive | – | inactive | inactive | inactive | inactive | inactive | 84.1 µM (active) | – | – | – | – | – | –
